# Test results from PubChem BioAssay (NCI).
# The panel holds about 83,000 compounds, 20% with a hit somewhere; the sample as a whole holds those more often.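 Testing used 96-well plates and a 48-hour single-concentration exposure. Example: -40 means 40% of the starting cells died.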 A number with no mark means an inactive call. The source made the active and inactive calls. The calls were made as follows: active = growth percent below 10; inactive = the rest.
# Test system: SK-MEL-2 melanoma
# Test: NCI-60 one-dose screen, 48 h (100 = growth as untreated, 0 = no growth, -100 = all killed)
# Conditions: 10 µM
row,SMILES,growth
1,O=C(CSc1ccc(-c2ccc(Cl)cc2)nn1)Nc1ccc(Cl)c(C(F)(F)F)c1,59.7%
2,COc1cc(/C=N/NC(=O)c2ccc3nc(-c4ccc(Cl)cc4)[nH]c3c2)cc(OC)c1OC,-17.3% (active)
3,COc1cnc2c(c1)C(=O)c1c-2n(CCCNCCO)c(=O)c2cc(OC)c(OC)cc12,104%
4,O=C(CSc1nnc(-c2c[nH]c3ccccc23)n1-c1ccccc1)Nc1ccc(C(=O)/C=C/c2cccc([N+](=O)[O-])c2)cc1,101%
5,NC1=NC(c2ccccc2Cl)N=C(Nc2nn[nH]n2)N1 (configuration not stated),116%
6,O=C1NC(=NC23CC4CC(CC(C4)C2)C3)N/C1=C\c1ccc2ncccc2n1,-94.8% (active)
7,COc1cccc(/C=C2\N=C(C)N(CCc3ccc(S(N)(=O)=O)cc3)C2=O)c1,109%
8,CC1(C)[C@@H](NCO)CC[C@]2(C)[C@H]3C(=O)C=C4[C@@H]5C[C@](C)(CO)CC[C@]5(C)CC[C@@]4(C)[C@]3(C)CC[C@@H]12,94.6%
9,CN1CCN(Cc2ccc(NC(=O)c3cncc(C#Cc4cnc5ccc(N[C@H]6CCOC6)nn45)c3)cc2C(F)(F)F)CC1,-94.3% (active)
10,N#Cc1c(NC(=O)c2ccc(C(F)(F)F)cc2C(F)(F)F)sc2c1CCC(=O)C2,-38.2% (active)
11,COc1ccccc1[C@H]1C(C(=O)c2ccc(O)cc2)C2(N[C@@H]1c1ccccc1)C(=O)Nc1ccc(Br)cc12 (some centres not stated),32.1%
12,CN(CCF)c1ccc(/C=C/C(=O)c2ccc(N)cc2O)cc1,93%
13,N#Cc1c(NC(=O)c2cccc(C(F)(F)F)c2)sc2c1CCC(O)=C2,-1.48% (active)
14,O=C(CNc1nc(-c2ccccc2)cs1)Nc1cccc([N+](=O)[O-])c1,-79.9% (active)
15,O=C1Nc2cc(Cl)ccc2/C1=C/c1ccc(OCc2ccc(Br)cc2F)cc1,-47.2% (active)
16,CC1(C)CC[C@]2(C(=O)NCCCNCCCCNCCCN)CC[C@]3(C)C(=CC[C@@H]4[C@@]5(C)Cc6c([nH]c7ccccc67)C(C)(C)[C@@H]5CC[C@]43C)[C@H]2C1,101%
17,COc1cc2c(cc1OC)CN(CCCCOc1cc(O)c3c(=O)cc(-c4ccccc4)oc3c1)CC2,66.6%
18,CCCn1c(=O)c2[nH]c(-c3ccc(OCc4nc5ccc(C#N)cc5[nH]4)cc3)nc2n(CCC)c1=O,96.8%
19,O=c1[nH]c2ccc(Cl)cc2cc1CSc1ccc(Nc2nccc(-c3ccc4ccccc4c3)n2)cc1,97.2%

row,SMILES,growth
1,COc1cc(C2CC(c3ccc(C)cc3)=Nc3c(N)nc(N)nc3N2)ccc1Oc1nc(Nc2ccc(F)cc2)nc(N(C)C)n1 (configuration not stated),72.9%
2,COc1cc2c3c(n(CCCNC(C)C)c(=O)c2cc1OC)-c1nc2c(cc1C3=O)OCO2,128%
3,CC(=O)NNc1ccc2nnc(-c3ccc(Br)cc3)n2n1,104%
4,Cc1ccc(-c2nc3ccc(C(=O)N=Nc4c(O)[nH]c5ccc([N+](=O)[O-])cc45)cc3[nH]2)cc1,101%
5,COc1cc(OC(F)(F)F)ccc1C(=O)Nc1sc2c(c1C#N)CCC(=O)C2,105%
6,COc1ccc(CN2[C@@H](C(=O)NCc3ccc(C(=O)NO)cc3)Cc3c([nH]c4ccccc34)[C@@H]2C)cc1,2.82% (active)
7,Cc1cccc2cc(-c3cc(-c4ccccc4)nc(=S)[nH]3)c(Cl)nc12,27.8%
8,O=C(c1ccc([N+](=O)[O-])c([N+](=O)[O-])c1O)n1[nH]c(=O)c2ccccc2c1=O,76.1%
9,COc1ccc(-c2cc(-c3cc(C(=O)c4ccccc4)n4ccc(C)cc34)nc(N)c2C#N)cc1,84.8%
10,NC(=Nc1ccc(OCCCCCCCCn2ccnn2)cc1)c1ccccc1,14.8%
11,COc1ccc(C=CC(=O)c2ccc(-n3c(C)nc4c(cnn4-c4ccccc4)c3=O)cc2)cc1,70.6%
12,CCOC(=O)C1=C(N)N(c2ccc(Cl)cc2)C2=C(C(=O)CC(C)(C)C2)C1c1ccc(N2CCOCC2)cc1 (configuration not stated),96.2%
13,CC1=N/C(=C\c2ccc(N(C)C)cc2)C(=O)N1CCc1ccc(S(N)(=O)=O)cc1,97.9%
14,CC(C)(C)Nc1nc2cc(Cl)c(Cl)cc2nc1S(C)(=O)=O,37.2%
15,CO[C@H]1CSS[C@@H]1Cn1nc(-c2ccc(Oc3ccccc3)cc2)c2c(N)ncnc21,-34% (active)
16,CNC(=O)c1cc(-c2ccc(NC(=O)Nc3ccc(C)cc3)cc2)nc2cccnc12,103%
17,COc1cccc(-c2ccc(/C=N/NC(=O)c3[nH]c4ccc(Br)cc4c3-c3ccccc3)o2)c1,19.2%
18,COc1ccc(-c2cc(-c3cc(C(=O)c4ccc(Br)cc4)n4ccc(C)cc34)nc(N)c2C#N)cc1,107%
